Data from PubChem BioAssay AID1345085 (National Center for Advancing Translational Sciences (NCATS), 2018).
Inconclusive results are not listed. Unmarked numbers belong to inactive results. The source made the active and inactive calls. The call rests on the fitted dose curve; in most records, active means well fitted cell-killing curve with a large enough effect; inconclusive means small, poorly fitted or top-dose-only effect, or effect the other way; inactive means no such curve, though single readings can be large or run the other way.

System: Jar
Assay: Confirmatory qHTS for gynecologic anti-cancer compounds from libraries of approved drugs and bioactive compounds; further: nearly all actives have a fitted effect of over 55% in size
Conditions: gynecologic cancer cell panel viability, ATPlite luminescence, 48 h; series mostly up to 57.6 µM; activity change, negative = viability loss: at the top concentration
Summary of the method: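 ATP-based luminescent viability (ATPlite) after 48 h drug treatment at 37 °C, 5% CO2, across 57.5 uM–0.977 nM in 1:3 steps. Cells seeded at 1,000 per well 16 h beforehand; IC50 values computed, HEK 293T as selectivity control.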
On the % scale 0 is the no-effect control and ±100 the full control effect; potency means the concentration at half of the fitted maximal effect.

Compound | Potency | activity change, negative = viability loss
O=c1cc(CN2CCOCC2)occ1OCCCCCSc1ccnc2cc(C(F)(F)F)ccc12 | 7.69 µM (active) | 
COc1ccc(CCC(=O)c2c(O)cc(O[C@@H]3O[C@H](CO)[C@@H](O)[C@H](O)[C@H]3O[C@@H]3O[C@@H](C)[C@H](O)[C@@H](O)[C@H]3O)cc2O)cc1O |  | 29.5%
COc1cc2c(NC3CCN(C(C)C)CC3)nc(C3CCCCC3)nc2cc1OCCCN1CCCC1 | 10.9 µM (active) | 
FC(F)(F)c1ccc(/C=C/c2nc(COc3ccc(CCCCn4ccnn4)cc3)co2)cc1 | 0.0172 µM (active) | 
CN1C2CCC1CC(OC(=O)[C@H](CO)c1ccccc1)C2 (some centres not stated) |  | -0.748%
Nc1ccccc1NC(=O)c1ccc(CNC(=O)OCc2cccnc2)cc1 | 4.32 µM (active) | 
CCC1C(=O)N(C)c2cnc(Nc3ccc(C(=O)NC4CCC(N5CCN(CC6CC6)CC5)CC4)cc3OC)nc2N1C(C)C (configuration not stated) | 0.0611 µM (active) | 
NC(=O)c1cccc2cn(-c3ccc([C@@H]4CCCNC4)cc3)nc12 |  | 7.43%
CCC(=O)N1CCN(c2ccc(-n3c(=O)ccc4cnc5ccc(-c6cnc7ccccc7c6)cc5c43)cc2C(F)(F)F)CC1 | 1.57 µM (active) | 
CCc1nc(C(N)=O)c(Nc2ccc(N3CCC(N4CCN(C)CC4)CC3)c(OC)c2)nc1NC1CCOCC1 | 13.4 µM (active) | 
Cc1ccc(C(=O)Nc2ccc(CN3CCN(C)CC3)c(C(F)(F)F)c2)cc1C#Cc1cnc2cccnn12 | 30.6 µM (active) | 
COc1ccc(OC)c(-c2nnc3ccc(-c4ccc(OC)c(O[C@@H]5CCOC5)c4)nn23)c1 | 12.2 µM (active) | 
